Measured values published in PubChem BioAssay (NCATS).
Inconclusive results are not listed. Entries that show only a call come without a potency. Active and inactive are the calls of the source. Calls follow the shape of the dose curve; as a rule, active = well fitted curve in the direction sought with a large enough effect; inconclusive = small, poorly fitted or top-dose-only effect, or another doubt; inactive = no such curve, though single readings can be large; an effect the other way counts as inactive or inconclusive.

What was measured:
[1] = qHTS assay to identify small molecule inhibitors of chordoma cells - UCH-1 (AID 1259355); also: nearly all actives have a fitted effect of over 55% in size; as to potency: series mostly up to about 46 µM
In short: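 Cells (800/well) were seeded and left overnight at 37 C, 5% CO2, then treated with drugs at 15 concentrations plus a combination mix of auranofin, camptothecin, doxorubicin, rubitecan and topotecan. Viability after 48hr was read by CellTiter-Glo luminescence.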

[2] = qHTS assay to identify small molecule inhibitors of chordoma cells - UCH-2 (AID 1259356)
[3] = P-glycoprotein substrates identified in KB-8-5-11 adenocarcinoma cell line, qHTS therapeutic library screen (AID 1346987); also: nearly all actives have a fitted effect of over 65% in size
In short: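 KB-8-5-11: colchicine-selected sub-line of KB-3-1 over-expressing P-gp; assay medium lacked colchicine. 72 h drug exposure at 37 degree C, CellTiter-Glo.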
Potency is read from the fitted curve at half-maximal effect.

Row | Structure (SMILES) | Potency [1] | Potency [2] | Potency [3]
1 | CN(C)[C@@H]1C(=O)C(C(N)=O)=C(O)[C@@]2(O)C(=O)C3=C(O)c4c(O)ccc(Cl)c4[C@@](C)(O)[C@H]3C[C@@H]12 | inactive | inactive | inactive
2 | O=C(NCNC(=O)NC1C(=O)NC(=O)N1CO)NC1C(=O)NC(=O)N1CO (configuration not stated) | inactive | inactive | inactive
3 | CNC(C)C(O)c1ccc(O)cc1 (configuration not stated) | inactive | inactive | inactive
4 | CCC(=O)O[C@@](Cc1ccccc1)(c1ccccc1)[C@@H](C)CN(C)C | inactive | inactive | inactive
5 | CC(C)(O)[C@@H]1[C@H]2OC(=O)[C@@H]1[C@]1(O)C[C@H]3O[C@]34C(=O)O[C@H]2[C@]14C | inactive | inactive | inactive
6 | CC[N+](C)(CC)CCOC(=O)C(O)(c1ccccc1)c1ccccc1 | inactive | inactive | inactive
7 | CC[C@H]1[C@@H]2C[C@H]3[C@@H]4N(C)c5ccccc5[C@]45C[C@@H](C2[C@H]5O)N3[C@@H]1O (some centres not stated) | inactive | inactive | inactive
8 | O=C1CN(O)C(c2ccccc2)=c2cc(Cl)ccc2=N1 | inactive | inactive | inactive
9 | C/C(=C\c1csc(C)n1)[C@@H]1C[C@@H]2O[C@]2(C)CCC[C@H](C)[C@H](O)[C@@H](C)C(=O)C(C)(C)[C@@H](O)CC(=O)O1 | inactive | inactive | 0.0366 µM (active)
10 | O=C(NC(=O)c1c(F)cccc1F)Nc1ccc(Cl)c(Oc2ncc(C(F)(F)F)cc2Cl)c1 | inactive | inactive | inactive
11 | CN1CCCC(=C(c2cccs2)c2cccs2)C1 | inactive | inactive | inactive
12 | S=C=S | inactive | inactive | inactive
13 | c1ccc(C2(N3CCCC3)CCCCC2)cc1 | inactive | inactive | inactive
14 | O=C(CCl)c1ccc(Oc2ccc(C(=O)CCl)cc2)cc1 | inactive | inactive | inactive
15 | CCC(N)Cc1c[nH]c2ccccc12 (configuration not stated) | inactive | inactive | inactive
16 | c1ccc2sc(SNC3CCCCC3)nc2c1 | inactive | inactive | inactive
17 | CCOC(=O)c1ccccc1C(=O)OCC | inactive | inactive | inactive
18 | COc1ccc(OC)c([C@@H](O)[C@H](C)N)c1 | inactive | inactive | inactive
19 | N#CN | inactive | inactive | inactive
20 | NCC(O)c1cccc(O)c1 (configuration not stated) | inactive | inactive | inactive
21 | ClC(Cl)(Cl)Cl | inactive | inactive | inactive
22 | CCCCCCCCOC(=O)c1ccccc1C(=O)OCCCCCCCC | inactive | inactive | inactive
23 | O=C(OCCN1CCCCC1)C(O)(c1ccccc1)c1ccccc1 | inactive | inactive | inactive
24 | CCN(CC)C(=O)/C(Cl)=C(\C)OP(=O)(OC)OC | inactive | inactive | inactive

Row | Structure (SMILES) | Potency [1] | Potency [2] | Potency [3]
25 | COC([CH2][Hg])CNC(=O)c1ccccc1OCC(=O)O (configuration not stated) | inactive | inactive | inactive
26 | Oc1cc(Cl)c(Cl)cc1Cl | inactive | inactive | inactive
27 | O=c1[nH]c(=O)n(Cl)c(=O)n1Cl | inactive | inactive | inactive
28 | CN(C)CCCCCCN(C)C (tested in a mixture with another compound) | inactive | inactive | inactive
29 | CC(=O)O[C@H]1CC[C@H]2[C@@H]3CCC4=CC(=O)CCC4=C3C=C[C@]12C | inactive | inactive | 7.31 µM (active)
30 | C[C@H]1CC[C@]2(NC1)O[C@H]1C[C@H]3[C@@H]4CC[C@H]5C[C@@H](O[C@@H]6O[C@H](CO)[C@H](O[C@@H]7O[C@H](CO)[C@@H](O)[C@H](O[C@@H]8OC[C@@H](O)[C@H](O)[C@H]8O)[C@H]7O[C@@H]7O[C@H](CO)[C@@H](O)[C@H](O)[C@H]7O)[C@H](O)[C@H]6O)CC[C@]5(C)[C@H]4CC[C@]3(C)[C@H]1[C@@H]2C | 12.6 µM (active) | 2.06 µM (active) | 20.6 µM (active)
31 | C[C@H]1CC[C@]2(NC1)O[C@H]1C[C@H]3[C@@H]4CC[C@H]5C[C@@H](O)CC[C@]5(C)[C@H]4CC[C@]3(C)[C@H]1[C@@H]2C | inactive | inactive | inactive
32 | ClC1=C(Cl)[C@]2(Cl)[C@@H]3[C@H]4C[C@H]([C@@H]5O[C@H]45)[C@@H]3[C@@]1(Cl)C2(Cl)Cl | inactive | inactive | inactive
33 | CCCCCCCCCC(=O)O[C@H]1CC[C@H]2[C@@H]3CCC4=CC(=O)CC[C@]4(C)[C@H]3CC[C@]12C | inactive | inactive | 16.4 µM (active)
34 | [S]=[Sb](=[S])[S][Sb](=[S])=[S] | inactive | inactive | inactive
35 | CC(=O)O[C@H]1CC[C@@]2(C)C(=CC[C@@H]3[C@@H]2CC[C@]2(C)C(=O)CC[C@@H]32)C1 | inactive | inactive | inactive
36 | CCCC(C)C1(CC)C(=O)NC(=O)NC1=O (configuration not stated) | inactive | inactive | inactive
37 | ClCC1CO1 (configuration not stated) | inactive | inactive | inactive
38 | Cc1cccc(C(C)c2cnc[nH]2)c1C (configuration not stated) | inactive | inactive | inactive
39 | C[C@H]1CCC[C@H](O)CCCCCc2cc(O)cc(O)c2C(=O)O1 | inactive | inactive | 14.6 µM (active)
40 | O=S(=O)(O)c1cc(O)ccc1O | inactive | inactive | inactive
41 | C=CCN=C=S | inactive | inactive | inactive
42 | CN[C@H]1C[C@@H](N)[C@H](O)[C@@H](O[C@@H]2O[C@H](CO)[C@H](O)[C@@H]3OC4(O[C@H]23)O[C@H](C(N)CO)[C@H](O)[C@H](O)[C@H]4O)[C@@H]1O (some centres not stated) | inactive | inactive | inactive
43 | CC1(C)[C@H](C=C(Cl)Cl)[C@H]1C(=O)OCc1c(F)c(F)cc(F)c1F | inactive | inactive | inactive
44 | C[C@]12CC[C@H]3[C@@H](CC[C@@]45O[C@@H]4C(O)=C(C#N)C[C@]35C)[C@@H]1CC[C@@H]2O | – | inactive | –
45 | CC(=O)[C@H]1CC[C@H]2[C@@H]3CC[C@@H]4C[C@H](O)CC[C@]4(C)[C@H]3CC[C@]12C | – | inactive | –
46 | CC(C)(C)c1cc(O)ccc1O | – | inactive | inactive
47 | O=C1C=C2C=C[C@@H]3C[C@@]2(O1)[C@H]1CCCCN31 | – | inactive | –
48 | CN1[C@H]2CC[C@@H]1[C@@H](C(=O)O)[C@@H](OC(=O)c1ccccc1)C2 | inactive | inactive | inactive
